“And” between values parts separate entries of the source, which are not always exact repeats. Equal values may be shown once. In all, about 330,000 compounds went through this assay and about 300 (0.091%) were called active. About 4% were inconclusive and are not listed. Calls follow the shape of the dose curve; as a rule, active = well fitted inhibition curve with a large enough effect; inconclusive = small, poorly fitted or top-dose-only effect, or effect the other way, or another doubt; inactive = no such curve, though single readings can be large or run the other way. The entries come from a sample that favours actives as a whole. The source holds several records for some structures; these can differ, active in one and inactive in another.
Potency is read from the fitted curve at half-maximal effect.

The target of this assay is Lysosomal acid glucosylceramidase (Homo sapiens) (UniProt P04062). Put plainly: qHTS Assay for Inhibitors and Activators of N370S glucocerebrosidase as a Potential Chaperone Treatment of Gaucher Disease.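 As to activity change, negative = inhibition: 0% = full enzyme activity and -100% = no enzyme basal.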 The following applies: N370S GC spleen homogenate, 4MU-glucoside fluorescence; series mostly up to 59.4 µM; activity change, negative = inhibition: at the top concentration. The text has this: NIH Chemical Genomics Center [NCGC]
NIH Molecular Libraries Probe Production Centers Network [MLPCN]
Assay Submitter (PI): Wei Zheng
Glucocerebrosidase (GC) catalyzes the hydrolysis of beta-glucocerebroside to glucose and ceramide in lysosomes. Mutations in the glucocerebrosidase gene result in Gaucher disease, an autosomal recessive lysosomal storage disorder. Many of the mutations encountered in patients with Gaucher disease are missense alterations that may cause misfolding, decreased stability and/or mistrafficking of this lysosomal protein. […] These inhibitors include iminosugar analogs and three non-iminosugar inhibitors identified from a previous HTS of 62,000 compounds with the wild type recombinant enzyme. However, the enhancement of enzyme activity by the chaperone action of an enzyme inhibitor must be balanced against the direct inhibition of the enzyme. An enzyme activator could also function as a chaperone by binding to the enzyme and helping to correct its misfolding and mistrafficking. While activators for GC have not yet been identified, they may have better therapeutic potential than inhibitors. Therefore the discovery and development of chemical activators may provide a new strategy for the chaperone therapy.
We have optimized a new assay using N370S mutant GC derived from the spleen of a Gaucher patient. […] In addition, the MLPCN compound library has expanded, which increases the chance of finding new and better probes.
NCGC Assay Protocol Summary:
This is a fluorogenic enzyme assay with 4-methylumbelliferyl-beta-D-glucopyranoside as the substrate and N370S glucocerebrosidase from human spleen homogenate as the enzyme preparation. Upon the hydrolysis of this fluorogenic substrate, the resulting product, […] which can be detected by a standard fluorescence plate reader. Data were normalized to the controls for basal activity (without enzyme) and 100% activity (with enzyme). The AC50 values were determined from concentration-response data modeled with the standard Hill equation.
Assay buffer: 50 mM citric acid (titrated with potassium phosphate to pH 5.0), 100 mM potassium chloride, 10 mM sodium chloride, 1 mM magnesium chloride, 0.01% Tween-20.
1536-well assay protocol:
(1) Add 2 ul/well of spleen homogenate (27 ug final)
(2) Add 23 nL compounds in DMSO solution. The final titration was 0.5 nM to 58 uM.
(3) Add 2 ul of substrate (1 mM final)
(4) Incubate at 37C for 40 min.
(5) Add 2 ul stop solution (1M NaOH and 1M Glycine mixture, pH 10)
(6) Detect the assay plate in a ViewLux plate reader (PerkinElmer) with Ex=365 nm and Em=440nm.
Keywords: Glucocerebrosidase, beta-glucosidase, Gaucher Disease, pharmacological chaperone, chaperone therapy, high throughput screening, glucocerebrosidase inhibitor, MLSMR, MLSCN, NIH Roadmap, qHTS and NCGC
(In general: qHTS replaces the single test concentration by a dilution series.)
Regarding `CNCC[C@H](Oc1ccc(C(F)(F)F)cc1)c1ccccc1`, the Potency result is “inactive and 8.91 µM (active)”.
As for `CC(Cl)Cl`, the “activity change, negative = inhibition” value was -0.151% (inactive).
On the same count and under the same terms, under `CC(CCC(=O)O)C1CCC2C3C(O)C[C@@H]4CC(O)CC[C@@]4(C)C3CC[C@@]12C` (stereo not given in full) stands -11% (inactive).
For `CC(=O)[O][Sn]([c]1ccccc1)([c]1ccccc1)[c]1ccccc1`, the “activity change, negative = inhibition” value was -2.97% (inactive).
For `CC(C)CC(C)Nc1ccc(Nc2ccccc2)cc1` (stereo not given), the “activity change, negative = inhibition” value was -14.2% (inactive).

For the origin of these results see PubChem BioAssay AID2101 (National Center for Advancing Translational Sciences (NCATS), 2009).
